# Test results as given in article PMC8384837, “Expanding the binding specificity for RNA recognition by a PUF domain”.
# Numbering of substitutions follows the chain as printed.
# What was measured:
# Experiment in all cases: yeast three-hybrid, YBZ-1, SC-Leu-His + 0.5 mM 3-AT, 4 days
# Conditions in all cases: tags: N-Gal4 AD-HA kept; label: inside an RPR1-promoter hybrid RNA with tandem MS2 sites; ssRNA
# PUM1 PUF domain R2-KLV = PUM1 PUF domain R2-KLV (Homo sapiens, UniProt Q14671 828-1176, N899K;Y900L;Q903V)
# How it was run: (§1)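 Pumilio-1 PUF domain libraries, randomized (NNK) at the three base-contacting residues of each repeat, were co-expressed with matching RNA elements from a centromeric plasmid in strain YBZ-1 (LexA–MS2 coat fusion, HIS3 reporter). Transformants were plated on SC-Leu (input) and SC-Leu-His + 0.5 mM 3-AT (selection) for four days, and repeat regions were PCR-amplified and Illumina-sequenced. The interaction score is the log2 change in variant frequency from input to selection, with pseudocount 1 where absent.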
# PUM1 PUF domain R4-GHW = PUM1 PUF domain R4-GHW (Homo sapiens, UniProt Q14671 828-1176, N971G;Q975W)
# How it was run: as §1
# PUM1 PUF domain R4-WGV = PUM1 PUF domain R4-WGV (Homo sapiens, UniProt Q14671 828-1176, N971W;H972G;Q975V)
# How it was run: as §1
# PUM1 PUF domain R4-QPA = PUM1 PUF domain R4-QPA (Homo sapiens, UniProt Q14671 828-1176, N971Q;H972P;Q975A)
# How it was run: as §1
# PUM1 PUF domain R6-EWG = biological target: T1, PUM1 PUF domain R6-EWG (Homo sapiens, UniProt Q14671 828-1176, N1043E;Y1044W;Q1047G)
# T1 sequence: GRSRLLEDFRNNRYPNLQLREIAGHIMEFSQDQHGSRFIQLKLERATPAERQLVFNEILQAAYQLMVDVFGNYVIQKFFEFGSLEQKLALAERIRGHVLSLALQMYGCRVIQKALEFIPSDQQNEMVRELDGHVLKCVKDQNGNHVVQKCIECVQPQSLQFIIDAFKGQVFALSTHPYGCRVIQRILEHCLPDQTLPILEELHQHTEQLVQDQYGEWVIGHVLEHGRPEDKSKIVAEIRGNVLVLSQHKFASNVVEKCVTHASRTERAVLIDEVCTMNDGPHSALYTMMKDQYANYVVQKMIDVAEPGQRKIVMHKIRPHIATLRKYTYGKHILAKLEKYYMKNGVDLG
# How it was run: as §1
# PUM1 PUF domain R6-VWM = biological target: T2, PUM1 PUF domain R6-VWM (Homo sapiens, UniProt Q14671 828-1176, N1043V;Y1044W;Q1047M)
# T2 sequence: T1 sequence with E216V, G220M
# How it was run: as §1
# PUM1 PUF domain R8-QFR = PUM1 PUF domain R8-QFR (Homo sapiens, UniProt Q14671 828-1176, N1122Q;Y1123F;Q1126R)
# How it was run: as §1
# PUM1 PUF domain R8-QYP = PUM1 PUF domain R8-QYP (Homo sapiens, UniProt Q14671 828-1176, N1122Q;Q1126P)
# How it was run: as §1
# PUM1 PUF domain R8-RRR = PUM1 PUF domain R8-RRR (Homo sapiens, UniProt Q14671 828-1176, N1122R;Y1123R;Q1126R)
# How it was run: as §1
# PUM1 PUF domain R4-CMN = PUM1 PUF domain R4-CMN (Homo sapiens, UniProt Q14671 828-1176, N971C;H972M;Q975N)
# How it was run: as §1
# PUM1 PUF domain R6-RYG = biological target: T3, PUM1 PUF domain R6-RYG (Homo sapiens, UniProt Q14671 828-1176, N1043R;Q1047G)
# T3 sequence: T1 sequence with E216R, W217Y
# How it was run: as §1
# PUM1 PUF domain R8-RRY = PUM1 PUF domain R8-RRY (Homo sapiens, UniProt Q14671 828-1176, N1122R;Y1123R;Q1126Y)
# How it was run: as §1
# PUM1 PUF domain R6-DWG = biological target: T4, PUM1 PUF domain R6-DWG (Homo sapiens, UniProt Q14671 828-1176, N1043D;Y1044W;Q1047G)
# T4 sequence: T1 sequence with E216D
# How it was run: as §1
# PUM1 PUF domain R3-IFR = PUM1 PUF domain R3-IFR (Homo sapiens, UniProt Q14671 828-1176, C935I;R936F;Q939R)
# How it was run: as §1
# PUM1 PUF domain R3-RRP = PUM1 PUF domain R3-RRP (Homo sapiens, UniProt Q14671 828-1176, C935R;Q939P)
# How it was run: as §1
# PUM1 PUF domain R5-GSE = PUM1 PUF domain R5-GSE (Homo sapiens, UniProt Q14671 828-1176, C1007G;R1008S;Q1011E)
# How it was run: as §1
# PUM1 PUF domain R7-LSV = PUM1 PUF domain R7-LSV (Homo sapiens, UniProt Q14671 828-1176, S1079L;N1080S;E1083V)
# How it was run: as §1
# PUM1 PUF domain R7-LYW = PUM1 PUF domain R7-LYW (Homo sapiens, UniProt Q14671 828-1176, S1079L;N1080Y;E1083W)
# How it was run: as §1
# [1] = biological target: T5, PUM1 PUF domain R1-QFR R2-VFQ R6-SWD (Homo sapiens, UniProt Q14671 828-1176, S863Q;R864F;Q867R;N899V;Y900F;N1043S;Y1044W;Q1047D)
# T5 sequence: T1 sequence with S36Q, R37F, Q40R, N72V, Y73F, E216S, G220D
# How it was run: as §1
# PUM1 PUF domain R6-AWV = biological target: T6, PUM1 PUF domain R6-AWV (Homo sapiens, UniProt Q14671 828-1176, N1043A;Y1044W;Q1047V)
# T6 sequence: T1 sequence with E216A, G220V
# How it was run: as §1
sequence,measurement,setting,value
GGCUAGAACUAGUGGAUCCCCCGGCGCCCGGCGGCUCGAGCCCGGGUAAGUGUAAAGAGUCUGCAUGCCGCCGGGCGCCAUGCCUGCAGGUCGACUCUAGAAAACAUG,binding signal,PUM1 PUF domain R2-KLV,6.33 log2 enrichment (interaction score)
GGCUAGAACUAGUGGAUCCCCCGGCGCCCGGCGGCUCGAGCCCGGGUAAGUGUACAUAGUCUGCAUGCCGCCGGGCGCCAUGCCUGCAGGUCGACUCUAGAAAACAUG,binding signal,PUM1 PUF domain R4-GHW,4.34 log2 enrichment (interaction score)
same,binding signal,PUM1 PUF domain R4-WGV,3.2 log2 enrichment (interaction score)
GGCUAGAACUAGUGGAUCCCCCGGCGCCCGGCGGCUCGAGCCCGGGUAAGUGUAUAUAGUCUGCAUGCCGCCGGGCGCCAUGCCUGCAGGUCGACUCUAGAAAACAUG,binding signal,PUM1 PUF domain R4-QPA,3.55 log2 enrichment (interaction score)
same,binding signal,PUM1 PUF domain R4-GHW,4.35 log2 enrichment (interaction score)
same,binding signal,PUM1 PUF domain R4-WGV,3.61 log2 enrichment (interaction score)
GGCUAGAACUAGUGGAUCCCCCGGCGCCCGGCGGCUCGAGCCCGGGUAAGUGUAAAUAGUCUGCAUGCCGCCGGGCGCCAUGCCUGCAGGUCGACUCUAGAAAACAUG,binding signal,PUM1 PUF domain R6-EWG,4.03 log2 enrichment (interaction score)
same,binding signal,PUM1 PUF domain R6-VWM,4.44 log2 enrichment (interaction score)
same,binding signal,PUM1 PUF domain R8-QFR,4.27 log2 enrichment (interaction score)
same,binding signal,PUM1 PUF domain R8-QYP,2.62 log2 enrichment (interaction score)
same,binding signal,PUM1 PUF domain R8-RRR,5.23 log2 enrichment (interaction score)
same,binding signal,PUM1 PUF domain R4-GHW,5.62 log2 enrichment (interaction score)
same,binding signal,PUM1 PUF domain R4-CMN,3.59 log2 enrichment (interaction score)
same,binding signal,PUM1 PUF domain R6-RYG,2.84 log2 enrichment (interaction score)
same,binding signal,PUM1 PUF domain R8-RRY,0.87 log2 enrichment (interaction score)
same,binding signal,PUM1 PUF domain R4-WGV,3.11 log2 enrichment (interaction score)
same,binding signal,PUM1 PUF domain R6-DWG,4.07 log2 enrichment (interaction score)
GGCUAGAACUAGUGGAUCCCCCGGCGCCCGGCGGCUCGAGCCCGGGUAAGUGUAAUUAGUCUGCAUGCCGCCGGGCGCCAUGCCUGCAGGUCGACUCUAGAAAACAUG,binding signal,PUM1 PUF domain R3-IFR,3.8 log2 enrichment (interaction score)
same,binding signal,PUM1 PUF domain R3-RRP,4.3 log2 enrichment (interaction score)
GGCUAGAACUAGUGGAUCCCCCGGCGCCCGGCGGCUCGAGCCCGGGUAAGCGUAAAUAGUCUGCAUGCCGCCGGGCGCCAUGCCUGCAGGUCGACUCUAGAAAACAUG,binding signal,PUM1 PUF domain R8-QFR,5.16 log2 enrichment (interaction score)
same,binding signal,PUM1 PUF domain R8-RRR,5.62 log2 enrichment (interaction score)
same,binding signal,PUM1 PUF domain R8-RRY,2.72 log2 enrichment (interaction score)
GGCUAGAACUAGUGGAUCCCCCGGCGCCCGGCGGCUCGAGCCCGGGUAAGUGUAAGUAGUCUGCAUGCCGCCGGGCGCCAUGCCUGCAGGUCGACUCUAGAAAACAUG,binding signal,PUM1 PUF domain R3-IFR,5.53 log2 enrichment (interaction score)
GGCUAGAACUAGUGGAUCCCCCGGCGCCCGGCGGCUCGAGCCCGGGUAAGUGUGAAUAGUCUGCAUGCCGCCGGGCGCCAUGCCUGCAGGUCGACUCUAGAAAACAUG,binding signal,PUM1 PUF domain R5-GSE,3.41 log2 enrichment (interaction score)
GGCUAGAACUAGUGGAUCCCCCGGCGCCCGGCGGCUCGAGCCCGGGUAAGUUUAAAUAGUCUGCAUGCCGCCGGGCGCCAUGCCUGCAGGUCGACUCUAGAAAACAUG,binding signal,PUM1 PUF domain R7-LSV,4.05 log2 enrichment (interaction score)
same,binding signal,PUM1 PUF domain R7-LYW,4.45 log2 enrichment (interaction score)
GGCUAGAACUAGUGGAUCCCCCGGCGCCCGGCGGCUCGAGCCCGGGUAAGUGGAAAACGUCUGCAUGCCGCCGGGCGCCAUGCCUGCAGGUCGACUCUAGAAAACAUG,binding signal,[1],5 log2 enrichment (interaction score)
GGCUAGAACUAGUGGAUCCCCCGGCGCCCGGCGGCUCGAGCCCGGGUAAGUGAAAAUAGUCUGCAUGCCGCCGGGCGCCAUGCCUGCAGGUCGACUCUAGAAAACAUG,binding signal,PUM1 PUF domain R6-EWG,1.75 log2 enrichment (interaction score)
same,binding signal,PUM1 PUF domain R6-VWM,6.06 log2 enrichment (interaction score)
same,binding signal,PUM1 PUF domain R6-RYG,0.78 log2 enrichment (interaction score)
same,binding signal,PUM1 PUF domain R6-AWV,2.78 log2 enrichment (interaction score)
